IL1B secr inh: blocks inflammasome-driven IL-1 beta release | AID 743279 | 360,000 tested, 4.7% active | THP-1 LPS/ATP IL-1B secretion, AlphaLISA, 16 h; hits give low values | activity change, % at 57.5 µM; in the data active = activity change below about -50%; inconclusive = mostly about -30% to -49%; also: % is scaled to controls: 0 for no effect and ±100 for the full control effect
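Secreted IL-1B measured by AlphaLISA bead assay after 16 h compound exposure of THP-1 cells; compounds (final up to 57.5 uM) added 1 h before LPS (250 ng/mL) and ATP (1.25 mM) stimulation; lower signal means less secretion.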
TGFb inhibitor: TGF-b pathway inhibition | Potency, µM (series often up to 46.1 µM), for the others: top-dose activity, negative = inhibition, usual class: inhibitors | 410,000 tested, 1.2% active | HepG2 CAGA-GFP TGF-b/SMAD3 reporter, GFP fluorescence, 18 h; TGF-beta stimulated, 500 pg/mL final; also: potency is read from the fitted curve at half-maximal effect; % is scaled to controls: 0 for no effect and ±100 for the full control effect; nearly all actives have a fitted effect of over 65% in size
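Per well, imaged GFP fluorescence of HEPG2 CAGA-GFP cells gives the signal; cells get compound, then TGF-beta (500 pg/mL final), 18 h at 37 degrees C; %Activity versus -TGF-beta and +DMSO controls.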
HepG2 viability: HepG2 cytotoxicity, counter-screen for TGF-b inhibitors; HepG2 CAGA-GFP viability, ATP luminescence, 18 h; Potency, µM (doses to about 46.1 µM), inactives show at the top dose activity change, negative = cytotoxicity, most hits filed as cytotoxic; 410,000 tested, 0.76% active; also: potency is read from the fitted curve at half-maximal effect
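HepG2 CAGA-GFP cells (1000/well, DMEM with 1% FBS) received compound, then TGF-beta at 500 pg/mL final, and were incubated 18 hours at 37 degrees C. Viability was read by CellTiter-Glo luminescence. Media-only wells were set as complete cell-killing and DMSO as no toxicity.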
TDP1 inh: TDP1 (human) enzyme inhibition. recombinant TDP1, AlphaScreen DNA substrate cleavage. AID 485290. 350,000 tested, 0.28% active. Q9NUW8. Potency, µM (doses to about 130 µM), for the others: at the top dose activity change, negative = inhibition, most hits filed as inhibitors; also: potency is read from the fitted curve at half-maximal effect; % is scaled to controls: 0 for no effect and ±100 for the full control effect; nearly all actives have a fitted effect of over 40% in size
Target sequence (Q9NUW8 whole entry, looked up): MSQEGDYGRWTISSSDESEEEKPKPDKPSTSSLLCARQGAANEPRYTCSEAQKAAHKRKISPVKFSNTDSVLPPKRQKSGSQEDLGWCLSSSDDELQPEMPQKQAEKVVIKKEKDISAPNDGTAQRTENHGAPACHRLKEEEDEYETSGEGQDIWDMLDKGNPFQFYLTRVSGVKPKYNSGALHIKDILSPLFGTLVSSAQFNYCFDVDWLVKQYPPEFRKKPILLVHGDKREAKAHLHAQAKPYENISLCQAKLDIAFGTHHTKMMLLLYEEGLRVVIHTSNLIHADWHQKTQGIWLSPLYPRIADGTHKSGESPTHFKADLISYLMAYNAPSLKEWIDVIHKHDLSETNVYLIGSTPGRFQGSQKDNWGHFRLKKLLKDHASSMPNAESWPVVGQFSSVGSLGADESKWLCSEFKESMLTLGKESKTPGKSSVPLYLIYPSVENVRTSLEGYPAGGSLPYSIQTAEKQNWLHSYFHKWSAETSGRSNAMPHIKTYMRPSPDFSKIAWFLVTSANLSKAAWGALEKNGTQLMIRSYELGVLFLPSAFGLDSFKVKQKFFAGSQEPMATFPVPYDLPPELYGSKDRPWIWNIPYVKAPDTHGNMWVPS
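AlphaScreen read-out: signal falls as enzyme removes the 3' tyrosine-FITC from a 5'-biotinylated DNA oligo (15 nM, 5 min, RT). Enzyme was E. coli-made recombinant Tdp1 at 1 nM, exposed to compound for 15 min beforehand; beads 10 ug/ml, 10 min.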
TDP1 cell CPT: DT40-hTDP1 cell growth loss with CPT; chicken DT40 Tdp1-/-;hTDP1 cells + 20 nM CPT, ATP luminescence, 48 h; Potency, µM (highest dose often 46.2 µM), for the others: top-dose activity change, negative = growth inhibition, hits mostly inhibitors; 420,000 tested, 12% active; AID 686979; also: potency is read from the fitted curve at half-maximal effect; % is scaled to controls: 0 for no effect and ±100 for the full control effect; nearly all actives have a fitted effect of over 55% in size
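Cell growth measured by CellTiter-Glo luminescence after a minimum 48 h, 37 C compound exposure with 20 nM CPT in Tdp1-knockout DT40 cells stably expressing hTDP1, seeded 400/well; qHTS titration format.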
TDP1 cell noCPT: qHTS for Inhibitors of human tyrosyl-DNA phosphodiesterase 1 (TDP1): qHTS in cells in absence of CPT. DT40 Tdp1-/- hTDP1 cells, no CPT, ATP luminescence, 48 h. Potency, µM (highest dose often 46.2 µM), without a hit: at the highest dose activity change, negative = growth inhibition, actives largely listed as inhibitors. 420,000 tested, 15% active. AID 686978, 2013; also: potency is read from the fitted curve at half-maximal effect; % is scaled to controls: 0 for no effect and ±100 for the full control effect; nearly all actives have a fitted effect of over 55% in size
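DT40 Tdp1-/-;hTDP1 cells, no CPT (DMSO vehicle only), 400 cells/well; compounds pin-transferred; ≥48 hr, 37 °C; CellTiter-Glo 30 min RT dark, luminescence read.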
Starred values were filed as active, the others as inactive; [ ] = remark or other dose. The list is not random: actives were taken first. Their share in the collection is about 19%. Unless noted, calls follow the shape of the dose curve; as a rule, active = well fitted curve in the direction sought with a large enough effect; inconclusive = small, poorly fitted or top-dose-only effect, or another doubt; inactive = no such curve, though single readings can be large; an effect the other way counts as inactive or inconclusive.

Cn1c(=O)[nH]c(=O)c2c1nc(NN)n2CCOc1ccccc1 was read as IL1B secr inh -18, TGFb inhibitor 2%, HepG2 viability -27%, TDP1 cell CPT -16% and TDP1 cell noCPT inconclusive.
CN(C)CCCN1c2ccccc2CCc2ccc(Cl)cc21 was read as IL1B secr inh inconclusive, TGFb inhibitor -28%, HepG2 viability -56%, TDP1 inh 5%, TDP1 cell CPT 15µM* and TDP1 cell noCPT 10µM*.
For CC1(C)OC2OC(C(=O)N/N=C/c3cc(Br)ccc3O)C3OC(C)(C)OC3C2O1 (stereo not drawn) the results were IL1B secr inh 0, TGFb inhibitor -23%, HepG2 viability -11%, TDP1 inh 3%, TDP1 cell CPT 15µM* and TDP1 cell noCPT 15µM*.
For Cc1ccc(/C=C2\SC(=S)N(c3c(C)n(C)n(-c4ccccc4)c3=O)C2=O)cc1 the results were IL1B secr inh -80*, TGFb inhibitor 23%, HepG2 viability -33%, TDP1 inh 7%, TDP1 cell CPT inconclusive and TDP1 cell noCPT -19%.
Screening COc1ccc(C2Nc3ccccc3C(=O)N2Cc2ccc(-c3ccccc3)cc2)cc1COc1ccc(NC(C)=O)cc1 (stereo not drawn) returned TDP1 inh -3%.
Screening CCOC(=O)COc1cccc2c(=O)n(CC(=O)NCCc3ccc(OC)c(OC)c3)ccc12 returned TDP1 inh 7%.
For COc1ccc(C(=O)C2CCCN(Cc3cc(Cl)ccc3O)C2)c(OC)c1 (stereo not drawn) the results were IL1B secr inh -65*, TGFb inhibitor inconclusive, HepG2 viability -30%, TDP1 cell CPT inconclusive and TDP1 cell noCPT inconclusive.
`c1csc(-c2ccc(N3CCOCC3)nn2)c1` gave IL1B secr inh -13, TGFb inhibitor -14%, HepG2 viability -75%, TDP1 cell CPT inconclusive and TDP1 cell noCPT 8.2µM*.
For COc1ccc(Cl)cc1NC(=O)C1Cc2cc(S(=O)(=O)N3CCCC3)ccc2N1C(C)=O (stereo not drawn) the results were IL1B secr inh -19, TGFb inhibitor -14%, HepG2 viability -4%, TDP1 inh 3%, TDP1 cell CPT inconclusive and TDP1 cell noCPT inconclusive.
CC(C)(C)N1C(=O)Cc2c1nc(N)c1c(N)nc(N3CCCCC3CO)c(C#N)c21 (stereo not drawn) was read as IL1B secr inh -27, TGFb inhibitor -30%, HepG2 viability -28%, TDP1 inh 5%, TDP1 cell CPT 21µM* and TDP1 cell noCPT 18µM*.
Screening CC(NC(=O)CN(c1cccc(C(F)(F)F)c1)S(=O)(=O)c1ccc(Cl)c([N+](=O)[O-])c1)c1ccccc1 (stereo not drawn) returned IL1B secr inh -91*, TGFb inhibitor inconclusive, HepG2 viability -100%, TDP1 inh 5%, TDP1 cell CPT 4.6µM* and TDP1 cell noCPT 9.2µM*.
COc1ccccc1N1CCN(S(=O)(=O)c2cc(-c3cc(C)no3)ccc2C)CC1 was read as TGFb inhibitor -4%, HepG2 viability 16%, TDP1 inh 3%, TDP1 cell CPT 21µM* and TDP1 cell noCPT 18µM*.
Cc1csc(=O)n1CC(=O)OCC(=O)c1c(N)n(C)c(=O)n(C)c1=O was read as IL1B secr inh 0, TGFb inhibitor -7%, HepG2 viability 2%, TDP1 inh -9%, TDP1 cell CPT -24% and TDP1 cell noCPT inconclusive.
CCOC(=O)c1c(NC(=O)c2cc(=O)c3cc(C)cc(C)c3o2)sc(C)c1C was read as TGFb inhibitor inconclusive, HepG2 viability -1%, TDP1 inh 2%, TDP1 cell CPT -13% and TDP1 cell noCPT -3%.
For COc1ccc(-c2cc(C(=O)N/N=C/c3ccc(OC)c(COCC(F)(F)C(F)F)c3)c3ccccc3n2)c(OC)c1 the results were IL1B secr inh -9, TGFb inhibitor -4%, HepG2 viability 2%, TDP1 inh 0%, TDP1 cell CPT 5.8µM* and TDP1 cell noCPT 5.8µM*.
`O=C(NNC(=S)NC(=O)c1ccccc1)c1cccc([N+](=O)[O-])c1` gave IL1B secr inh 36, TGFb inhibitor -23%, HepG2 viability -21%, TDP1 cell CPT inconclusive and TDP1 cell noCPT inconclusive.
`CCc1nn2c(=O)cc(COc3cccc(NC(=O)c4ccco4)c3)nc2s1` gave IL1B secr inh -10, TGFb inhibitor 4%, HepG2 viability 6%, TDP1 inh 50µM*, TDP1 cell CPT 21µM* and TDP1 cell noCPT inconclusive.
For C/C=C(\C)C(=O)C[Si](C)(C)c1ccccc1 the results were TDP1 inh 7%.
For Cc1cccc(N=Nc2c(C)nn(-c3ccccc3)c2N)c1C the results were IL1B secr inh 0, TGFb inhibitor -16%, HepG2 viability -8%, TDP1 inh 10%, TDP1 cell CPT inconclusive and TDP1 cell noCPT inconclusive.
`CCOC(=O)c1ccc(NC(=O)C(CC)Sc2nc3ncccc3o2)cc1` (stereo not drawn) gave HepG2 viability -19%, TDP1 inh 6%, TDP1 cell CPT -26% and TDP1 cell noCPT inconclusive.
O=S(=O)(N1CCCCC1)N1CCN(CC(O)COc2ccc3cc(Br)ccc3c2)CC1 (stereo not drawn) was read as IL1B secr inh -52*, TGFb inhibitor -6%, HepG2 viability -14%, TDP1 inh 6%, TDP1 cell CPT 11µM* and TDP1 cell noCPT 11µM*.
`CCOC(=O)CS(=O)(=O)c1ccccc1` gave IL1B secr inh inconclusive, TGFb inhibitor -5%, HepG2 viability 3%, TDP1 inh 3%, TDP1 cell CPT -7% and TDP1 cell noCPT 0%.
Screening CC1=NN(C(N)=S)C(=O)C1N=Nc1c(C)cc(C)cc1C (stereo not drawn) returned IL1B secr inh 12, TGFb inhibitor -16%, HepG2 viability -1%, TDP1 inh 6%, TDP1 cell CPT 0.52µM* and TDP1 cell noCPT 0.58µM*.
CC(=O)NCCNC(=O)CCCc1nnc2n(CC(C)C)c(=O)c3sccc3n12 was read as TGFb inhibitor 0%, HepG2 viability -11%, TDP1 inh 3%, TDP1 cell CPT -3% and TDP1 cell noCPT -22%.

Compound activity: PubChem, National Center for Advancing Translational Sciences (NCATS)
